From PubChem BioAssay AID1542 (National Center for Advancing Translational Sciences (NCATS), 2009)
Records with an inconclusive call do not appear. Calls come from the whole dose curve; as a rule, active = well fitted curve in the direction sought with a large enough effect; inconclusive = small, poorly fitted or top-dose-only effect, or effect the other way, or another doubt; inactive = no such curve, though single readings can be large or run the other way.

Molecular target: Pyruvate kinase PKM (Homo sapiens) (UniProt P14618)
Assay: Secondary assay for Activators of Human Pyruvate Kinase M1 isoform
Details: purified hPK-M1, LDH-coupled NADH fluorescence kinetic; series mostly up to 57.5 µM; activity change, positive = activation: at the top concentration
From the text: Confirmatory assay NIH Chemical Genomics Center [NCGC] Matthew G. Vander Heiden, M.D., Ph.D. [Harvard Medical School, 77 Avenue Louis Pasteur, Boston, MA 02115] NCGC Assay Overview: Human pyruvate kinase […] (hPK-M1)enzyme was supplied as a highly purified (>95% pure) preparation from Harvard Medical School and a secondary assay was used to evaluate compounds. This assay couples the formation of pyruvate from hPK-R using lactate dehydrogenase (LDH) and NADH. The depletion of NADH is followed in a fluorescent-based kinetic assay that follows the formation of pyruvate to lactate, as catalyzed LDH. Pyruvate kinase substrates, PEP and ADP, were present in the assay at 0.1 mM and 4 mM respectively. In this kinetic assay initial rates were determined by following the fluorescence of NADH depletion.
NCGC Assay Protocol Summary: Three uL of substrate mix (final concentration, 50 mM Tris-Cl pH 8.0, 200 mM KCl, 15 mM MgCl2, 0.1 mM PEP, 4.0 mM ADP, and 0.2 mM NADH) was dispensed into black-solid 1536 well plates. 23 nL of compounds were delivered by a pin tool and 1 uL of enzyme mix (final concentrations, 10 nM hPK-M1 and 1 uM of LDH) was added. Plates were immediately placed in ViewLux (Perkin Elmer) and NADH fluorescence was determined at 30 second exposure intervals for between 3 and 6 minutes. Data were normalized to the uninhibited controls.

Chain of Pyruvate kinase PKM (Homo sapiens) (P14618 whole entry, looked up, canonical isoform): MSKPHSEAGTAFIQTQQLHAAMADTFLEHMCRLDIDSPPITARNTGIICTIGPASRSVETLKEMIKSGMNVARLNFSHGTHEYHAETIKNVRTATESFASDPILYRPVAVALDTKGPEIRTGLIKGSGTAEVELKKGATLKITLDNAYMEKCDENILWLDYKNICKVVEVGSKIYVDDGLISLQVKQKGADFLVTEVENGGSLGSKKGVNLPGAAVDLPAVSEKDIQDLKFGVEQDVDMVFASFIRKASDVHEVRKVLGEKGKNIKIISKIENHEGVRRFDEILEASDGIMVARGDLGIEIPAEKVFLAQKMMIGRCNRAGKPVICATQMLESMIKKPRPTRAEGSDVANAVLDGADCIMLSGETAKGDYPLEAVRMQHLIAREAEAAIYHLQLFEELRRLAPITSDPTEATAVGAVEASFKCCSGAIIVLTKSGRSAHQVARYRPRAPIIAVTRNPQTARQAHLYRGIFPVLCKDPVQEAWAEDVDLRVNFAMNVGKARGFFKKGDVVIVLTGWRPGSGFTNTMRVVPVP

Activity change, positive = activation, inactive:
Cn1c2cc(C(=O)O)sc2c2cnn(Cc3ccccc3F)c(=O)c21 -11.8%
C=Cc1cc(F)c(S(=O)(=O)N2CCN(S(=O)(=O)c3ccc4c(c3)OCCO4)CC2)cc1F -7.75%
C=Cc1cc2c(s1)c1cnn(Cc3ccccc3F)c(=O)c1n2C -6.78%
COC/C=C/c1cc(F)c(S(=O)(=O)N2CCN(S(=O)(=O)c3ccc4c(c3)OCCO4)CC2)cc1F -14.8%
O=S(=O)(NCC1CN(S(=O)(=O)c2c(F)cccc2F)C1)c1ccc2c(c1)OCCO2 -5.12%
